Hits are enriched below; roughly 5.8% of the tested compounds scored in any of these assays.
ALOX12 inh = ALOX12 (human) lipoxygenase inhibition; 1.1% of 580,000 active; purified 12hLO, xylenol orange hydroperoxide absorbance; Potency, µM (top dose mostly 108 µM), without a hit: at the top dose activity change, negative = inhibition, most hits filed as inhibitors; P18054; note: % is set by controls: 0 for no effect and ±100 for the full control effect
Target sequence (P18054 whole entry, looked up): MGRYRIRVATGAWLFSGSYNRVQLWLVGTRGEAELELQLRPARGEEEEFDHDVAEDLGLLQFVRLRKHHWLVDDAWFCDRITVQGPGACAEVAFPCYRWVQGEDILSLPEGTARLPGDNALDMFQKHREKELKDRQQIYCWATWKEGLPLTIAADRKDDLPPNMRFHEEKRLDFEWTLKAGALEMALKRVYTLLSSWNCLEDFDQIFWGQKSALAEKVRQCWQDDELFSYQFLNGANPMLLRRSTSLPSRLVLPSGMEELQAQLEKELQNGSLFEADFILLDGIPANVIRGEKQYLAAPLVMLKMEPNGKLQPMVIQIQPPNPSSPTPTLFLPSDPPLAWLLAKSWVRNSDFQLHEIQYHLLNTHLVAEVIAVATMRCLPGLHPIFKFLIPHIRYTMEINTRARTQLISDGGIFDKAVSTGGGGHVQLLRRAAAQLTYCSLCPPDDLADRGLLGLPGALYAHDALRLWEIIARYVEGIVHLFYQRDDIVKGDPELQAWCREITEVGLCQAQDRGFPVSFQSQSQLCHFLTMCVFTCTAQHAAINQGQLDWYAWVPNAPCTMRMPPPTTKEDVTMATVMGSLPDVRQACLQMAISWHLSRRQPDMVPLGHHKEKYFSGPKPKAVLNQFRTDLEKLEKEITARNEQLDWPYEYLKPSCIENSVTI
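Purified human 12hLO (150 nM final) in 25 mM Hepes, 0.01% Triton X-100, pH 7.0 was preincubated 15 min at room temperature with compound. Then 40 uM arachidonic acid was added, 30 min. Hydroperoxide was read by Fe-XO absorbance ratio 573/405 nm.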
SW480 rerep = inducers of DNA re-replication in SW480 colon cancer cells. SW480 DNA re-replication, Hoechst DNA content imaging, 48 h. Potency, µM (series often up to 46.1 µM), for inactives: at the highest dose re-replication activation, actives largely listed as activators. 1.8% of 340,000 active; note: % of control where 0% means no effect; nearly all actives have a fitted effect of over 55% in size
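First, 250 cells per well were seeded. Next, compound or vehicle (23 nL) was pinned in, plates sat 48 hr at 37 C. Finally Hoechst was added for 40 min before fluorescence scanning.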
MCF10A rerep = DNA re-replication induction in MCF 10a cells. MCF 10A DNA re-replication, Hoechst nuclear intensity, 48 h. Potency, µM (highest dose often 46.1 µM), for the others: at the highest dose activity, positive = re-replication, actives largely listed as activators. 2.9% of 350,000 active. AID 624296; note: % of control where 0% means no effect; nearly all actives have a fitted effect of over 50% in size
PINK1 modulator = modulators of PINK1 expression | PINK1 immunofluorescence, high-content cytometry, 24 h | Potency, µM (top dose mostly 76.6 µM), inactives show top-dose activation (PINK1 increase), hits mostly activators | 0.2% of 410,000 active; active = well fitted activation curve with a large enough effect; inconclusive = small, poorly fitted or top-dose-only effect; cell line not stated here; note: % of control where 0% means no effect; nearly all actives have a fitted effect of over 65% in size
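Cells are seeded, rested 12 hours, then given compound at five concentrations or DMSO for 24 hours. After fixation, blocking and antibody staining, PINK1 amount and mitochondrial localization are scored; CCCP serves as control.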
KB-3-1 cytotox = KB-3-1 parental cell cytotoxicity; Potency, µM (series often up to 46.1 µM), most hits filed as cytotoxic; KB-3-1 viability, CellTiter-Glo ATP luminescence, 72 h; 1.4% of 400,000 active; AID 1347075; note: % is set by controls: 0 for no effect and ±100 for the full control effect; nearly all actives have a fitted effect of over 60% in size
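72 h, 37 °C compound treatment of KB-3-1 parental cells; CellTiter-Glo added, 10 min, luminescence read. Data corrected against DMSO-only plates and normalized before curve fitting.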
KB-V1 MDR tox = KB-V1 MDR subline cytotoxicity; 3.4% of 400,000 active; Potency, µM (titrated, usually from 46.1 µM), usual class: cytotoxic; KB-V1 MDR cells viability, CellTiter-Glo, 72 h; AID 1347076; note: % is set by controls: 0 for no effect and ±100 for the full control effect; nearly all actives have a fitted effect of over 60% in size
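Cytotoxicity via CellTiter-Glo luminescence after 72 h compound exposure at 37 degrees C. Cells: drug-selected KB-V1 line, DMEM phenol-red free plus 10% FBS. Compounds tested at multiple concentrations; normalized data fitted to concentration-effect curves.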
An asterisk follows results filed as active; i = inactive; u = inconclusive; x = no result given; [ ] = dose if it differs, or a comment. Unless noted, calls come from the whole dose curve; as a rule, active = well fitted curve in the direction sought with a large enough effect; inconclusive = small, poorly fitted or top-dose-only effect, or another doubt; inactive = no such curve, though single readings can be large; an effect the other way counts as inactive or inconclusive. Potency is the fitted concentration of half-maximal effect.

SMILES	ALOX12 inh	SW480 rerep	MCF10A rerep	PINK1 modulator	KB-3-1 cytotox	KB-V1 MDR tox
COc1ccc2c(c1)[nH]c1c(=O)n(/N=C/C3C(C)C=C(C)CC3C)c(=O)[nH]c12 (configuration not stated)	u	5%	u	9%	i	i
COc1cc2c(cc1OC)C(c1cc3cccc(C)c3[nH]c1=O)N(C(=O)c1ccco1)CC2 (configuration not stated)	-3%	x	x	x	x	x
Cc1cc(S(=O)(=O)N[C@H]2[C@H]3CCO[C@H]3[C@@H]2N2CCCCC2)n(C)n1	9%	x	x	x	x	x
O=C(C1CC(=O)N(C2CCCC2)C1)N1CCN(c2ccccc2F)CC1 (configuration not stated)	15%	-10%	1%	1%	i	i
CCN1CCN(c2ncc3c(n2)CCN(Cc2cc(Br)cs2)C3)CC1	11µM*	x	x	2%	i	i
CC1CC1C(=O)Nc1nc(-c2ccc(Cl)s2)cs1 (configuration not stated)	-13%	4%	10%	12%	u	13µM*
CN(CC(=O)Nc1cccc(F)c1)C(=O)c1ccc(COc2ccccc2)o1	-15%	-2%	8%	-1%	i	21µM*
COc1ccc(/C=C/c2nc(-c3ccccc3O)n(-c3ccccc3)n2)cc1	-5%	u	7%	9%	i	16µM*
CC(=O)c1cn(CC(=O)NCC2CCC(C(=O)O)CC2)c2ccccc12 (configuration not stated)	-5%	x	x	x	x	x
O=C(CN1CCN(S(=O)(=O)N2CCCCC2)CC1)Nc1cc(Cl)cc(Cl)c1	6%	-1%	24%	4%	i	u
CS(=O)(=O)c1ccc(C(=O)N2CCN(Cc3ccccc3)CC2)cc1	3%	-3%	3%	-1%	i	i
Cc1ccc(-c2cc(C(=O)N/N=C/c3c[nH]c4ccccc34)n[nH]2)o1	7%	3.7µM*	6%	1%	i	i
CCc1ccc(NC(=O)CSc2nnc(-c3ccccn3)n2C)cc1	-20%	-14%	22%	8%[38.3 µM]	i	i
O=C(COC(=O)c1cc([N+](=O)[O-])ccc1Cl)NCCc1ccccc1	14%	-3%	2%	1%	i	i
Cc1cccc(-n2c3nc(=O)n(C)c(=O)c-3cc3c(Cl)cccc32)c1C	u	x	x	17%	i	i
COc1ccc(OC)c(NC(=O)[C@H]2C[C@H]([C@@H](C)O)N[C@]23C(=O)Nc2c(C)cc(Cl)cc23)c1	-21%	x	x	x	x	x
CCCCCOc1ccc(C(C)=O)cc1	-1%	x	x	x	x	x
Cc1ccc(C(=O)Nc2ccc(-c3nccs3)cc2)c(C)c1	46%	x	x	x	x	x
O=C(CCc1ccccc1)NCCC1CCN(C(=O)Nc2cccc(F)c2)CC1	7%	x	x	x	x	x
C[C@@H]1CCCCO[C@H](CN(C)Cc2ccc(C(F)(F)F)cc2)[C@H](C)CN([C@@H](C)CO)C(=O)c2cc(NC(=O)Cc3ccccc3)ccc2O1	-14%	x	x	2%	u	26µM*
Cc1ccc(-c2cc(C(=O)Nc3ccccn3)c3ccccc3n2)o1	6.3µM*	9%	u	5%	i	u
COc1ccc2ccc(O)c(CN3CCN(S(=O)(=O)c4cccc(C(F)(F)F)c4)CC3)c2c1	-14%	u	5%	0%	i	i
CCOC(=O)c1[nH]c2ccccc2c1NC(=O)c1ccccc1OCC	-28%	x	x	-1%	1.6µM*	u
O=c1[nH]c(=O)n(C2OC(CO)C(O)C2O)cc1F (configuration not stated)	x	1µM*	u	3%	21µM*	21µM*
Cc1nc2ccc(NC(=O)Cc3ccc(Br)cc3)cc2s1	-22%	u	-2%	15%	i	i
SMILES	ALOX12 inh	SW480 rerep	MCF10A rerep	PINK1 modulator	KB-3-1 cytotox	KB-V1 MDR tox
CC(=O)Nc1cccc(-c2ccnc3c2CC(C(=O)NCc2cccc(Cl)c2)O3)c1 (configuration not stated)	-18%	x	x	12%	u	i
O=C(N/N=C/c1ccccc1O)C(=O)N1CCCCCC1	i	5.8µM*	17%	-1%	u	i
COC(=O)[C@@]12CCCN1[C@H](c1ccc(-c3ccccc3)c(OC)c1)[C@H]1C(=O)N(C)C(=O)[C@H]12	13µM*	-4%	-5%	0%	i	i
c1nc(NCc2ccc3c(c2)OCO3)c2cc(-c3ccc4c(c3)OCCO4)ccc2n1	u	1%[9.22 µM]	9.2µM*	u	i	i
CCOC(=O)C(=O)Nc1c(C(=O)Nc2ccc(C)cc2)oc2ccccc12	-26%	x	x	x	x	x
O=C1/C(=C/c2ccc(C(F)(F)F)cc2)CCc2ccccc21	-1%	x	x	x	x	x
COc1ccc(OCC(=O)Nc2cccc(-c3nc4cc(C)ccc4o3)c2)cc1	-2%	x	x	x	x	x
CCCOc1ccccc1C(C)N (configuration not stated)	55%	x	x	x	x	x
CCN1C(=O)CC(C(=O)Nc2ccc(F)cc2)SC1=Nc1cccc(OC)c1 (configuration not stated)	-22%	3%	21%	1%	u	18µM*
CNC(=O)c1cccc(NC(=O)c2cccc(OCc3c(C)noc3C)c2)c1	8%	x	x	x	x	x
CCS(=O)(=O)N1Cc2ccccc2CC1C(=O)Nc1nc2ccccc2[nH]1 (configuration not stated)	4%	1%	3%	-1%	i	i
Cc1cc(SCC(=O)c2ccc(O)c(O)c2)nc2ccccc12	6.3µM*	-4%	-8%	8%	i	u
CC(C)C(C)NC(=O)COc1ccc(-c2ccccc2)cc1 (configuration not stated)	22%	4%[9.22 µM]	18%	-2%	i	u
COc1ccc(-c2cc(C)no2)cc1S(=O)(=O)N(C)c1ccc(C)cc1	-2%	-5%	7.3µM*	7%	u	8.2µM*
COc1cc(C2CC(=O)Nc3c2c(C)nn3-c2nncc(-c3ccc(C)cc3)n2)cc(OC)c1O (configuration not stated)	-12%	x	x	x	x	x
OCCN=C1CCCc2c1[nH]c1ccc(Br)cc21	1%	-2%[9.22 µM]	21%	-1%	1µM*	0.33µM*
Cc1ccccc1OCCC(=O)Nc1cccc(S(=O)(=O)Nc2ccccc2Cl)c1	-24%	5%	u	0%	u	12µM*
